Where “and” joins values, the source holds several entries; their conditions need not be identical. Equal entries are not always repeated. Out of some 320,000 compounds screened, about 2,100 (0.66%) were called active. Another 53% or so got no clear call; they are omitted. The call rests on the fitted dose curve; in most records, active means well fitted inhibition curve with a large enough effect in the signal ratio, with a control signal flat (not every such curve was filed as active); inconclusive means small, poorly fitted or top-dose-only effect, or effect the other way, or a change in a side signal; inactive means flat fitted curve, though single readings scatter; the % refers to the signal ratio. What follows is part of a selection rich in actives, with near analogues and random picks from the rest.
Assay: qHTS Assay for Lipid Storage Modulators in Drosophila S3 Cells;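 on cell number change: cells counted by Cell Tracker Red CMTPX staining in the red channel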; on lipid storage change, negative = inhibition: on the % scale 0 is the no-effect control and ±100 the full control effect
Conditions: BODIPY lipid droplet fluorescence, 18-24 h, cells fed with added oleic acid; cell number change: measured here: cell count max response; series mostly up to 46.1 µM; lipid storage change, negative = inhibition: at the top concentration
How it was run: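 Laser-scanning cytometry quantifies lipid droplet accumulation (500–530 nm total intensity; droplet/cell object ratio) in oleic acid-fed (400 uM added) Drosophila S3 cells treated with a concentration series. 20 uM Triacsin C defined 100% inhibition.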
Potency means the concentration at half of the fitted maximal effect.

| Compound | lipid storage change, negative = inhibition | cell number change | outcome | Potency |
| --- | --- | --- | --- | --- |
| Cn1nnc(NC(=O)c2ccccc2)n1 | -4.09% (inactive) | -11.2% |  |  |
| O=C(O)c1ccccc1C(=O)N1CCN(C(=O)c2ccccc2Cl)CC1 | 2.44% (inactive) | 18.7% |  |  |
| O=C(Nc1cc(S(=O)(=O)N2CCOCC2)ccc1O)c1ccco1 | -7.19% (inactive) | -13.8% |  |  |
| O=C(COc1ccc(S(=O)(=O)Nc2ccccc2)cc1)NCc1cccnc1 | -1.07% (inactive) | -1.79% |  |  |
| Cc1ccc(N(CC(N)=O)C2SC(=O)NC2=O)cc1 (stereo not given) | -4.95% (inactive) | 8.58% |  |  |
| COc1ccc(CNC(=O)CN2C(=O)NC(C)(c3cccc4ccccc34)C2=O)cc1OC (stereo not given) |  | -4.84% |  | 18.4 µM (active) |
| CN(C)CC(=O)Nc1ccc2cn[nH]c2c1 | 0.452% (inactive) | -1.8% |  |  |
| CN(CC(=O)Nc1cccc(F)c1)C(=O)c1cc(=O)[nH]c2ccccc12 |  | 6.52% | inactive |  |
| CCN(CC(=O)Nc1ccc(OC)cc1)C(=O)CCc1nc2ccccc2c(=O)[nH]1 |  | -4.18% | inactive |  |
| COc1ccc(C(=O)OCC(=O)NCCCc2ccccc2)c(OC)c1 | 7.81% (inactive) | 26.9% |  |  |
| CCC(=O)Nc1ccc(NC(=O)CSc2nc3cc4c(cc3cc2C)CCC4)cc1 | -12.2% (inactive) | 0.207% |  |  |
| CCOC(=O)C1CCN(CC(O)COCc2ccccc2)CC1 (stereo not given) | 10.2% (inactive) | 4.71% |  |  |
| Cc1cnc(C(=O)OCC(=O)c2ccc(F)c(F)c2)cn1 |  | 6.94% | inactive |  |
| CN(C)c1ncc(S(=O)(=O)c2ccccc2)c(=O)[nH]1 | -2.86% (inactive) | 19.4% |  |  |
| COc1cccc2c1cc1c(=O)n(CC(=O)NC3CCCCC3)nc(C)n12 | 7.54% (inactive) | -12.9% |  |  |
| O=C(N/N=C/c1cccc2ccccc12)c1cccc(F)c1 |  | -0.111% |  | 11.2 µM (active) |
| COC(CNC(=O)CN1CCN(Cc2ccc(F)cc2Cl)C1=O)OC | 14.7% (inactive) | -2.41% |  |  |
| Cc1cc(S(=O)(=O)N2CCN(CC(=O)NCCc3cccs3)CC2)ccc1Br |  | -0.491% |  | 6.51 µM (active) |
| CC(=O)Nc1c(O)nc(SCC(=O)N2CCCCC2)[nH]c1=O | 14.1% (inactive) | -10.1% |  |  |

| Compound | lipid storage change, negative = inhibition | cell number change | outcome | Potency |
| --- | --- | --- | --- | --- |
| O=C(NCC1CCCN1S(=O)(=O)c1ccccc1)C(=O)NC1CC1 (stereo not given) |  |  | inactive |  |
| COCC(C)NC(=O)C(C)N1c2cccc3cccc(c23)S1(=O)=O (stereo not given) | -19% (inactive) | 3.31% |  |  |
| CN(C)C(=O)C(NC(=O)c1ccccc1)=C(Cl)Cl | 15.3% (inactive) |  |  |  |
| Cc1cc(Cl)c2oc(C(=O)N(C)CC3CCOCC3)c(C)c2c1 |  | -6.12% | inactive |  |
| O=C(NNC(=O)c1ccc2ccccc2n1)c1ccc(O)cc1 | 13% (inactive) | -5.74% |  |  |
| COc1ccc(C2CC(c3ccccc3)=NN2C(=O)COC(=O)c2cccnc2)cc1 (stereo not given) | -12% (inactive) | -20.7% |  |  |
| Cc1n[nH]c(C)c1C(=O)CC1(O)C(=O)N(CCc2ccccc2)c2ccc(Br)cc21 (stereo not given) | 10.4% (inactive) | 12.8% |  |  |
| C=CCn1c(O)c(C=Nc2ccc(Cc3ccncc3)cc2)c(=O)[nH]c1=S | 11.8% (inactive) | 1.96% |  |  |
| COc1ccc(NC(=S)Nc2ccccc2)cc1 |  | 1.43% and -1.32% |  | inactive |
| COc1ccc(CC(=O)Nc2nc(-c3ccc(F)c(F)c3)cs2)cc1OC |  | 21% |  | 6.51 µM (active) |
| CC(NC(=O)c1ccccc1F)c1nnc(SCC(=O)NC2=NCCS2)n1C (stereo not given) |  | -19.7% | inactive |  |
| Cc1c(C)n(C)c2ccc(C(=O)NCCCN3CCN(c4ccc(F)cc4)CC3)cc12 | 8.52% (inactive) | 4.18% |  |  |
| O=C1C(=O)c2ccccc2C([O-])=C1[n+]1ccccc1 |  | 19.4% | inactive |  |
| CCN1CCN(c2ccc([N+](=O)[O-])c(Sc3nc4ccccc4[nH]3)c2)CC1 | -3.58% (inactive) | -7.24% |  |  |
| O=C(CCc1nnc2ccc(NCc3ccccc3Cl)nn12)NC1CCCC1 |  | 3.96% | inactive |  |
| C[C@H](NC(=O)c1nc[nH]c1C(=O)N(C)Cc1ccccc1)C(=O)OC(C)(C)C |  | 20.3% |  | 0.651 µM (active) |
| NC(=O)CCC(=O)N1CCCC(C(=O)c2ccc3c4c(cccc24)CC3)C1 (stereo not given) | 3.16% (inactive) | 12.7% |  |  |
| CCn1c(CSc2nc3ccccc3s2)nnc1SCC(=O)NCC(=O)OC |  | -13.2% |  | 25.9 µM (active) |
| CCOc1ncccc1-c1nc(-c2cccs2)no1 | 21.8% (inactive) | -0.414% |  |  |

| Compound | lipid storage change, negative = inhibition | cell number change | outcome | Potency |
| --- | --- | --- | --- | --- |
| C/C(Cn1nnc([N+](=O)[O-])n1)=N\NC(=O)c1ccc(C)cc1 | -2.12% (inactive) | 24.7% |  |  |
| O=S(=O)(NNC(=S)Nc1ccc(S(=O)(=O)Nc2ncccn2)cc1)c1ccc(Br)cc1 |  | 4.32% | inactive |  |
| O=S(=O)(O)c1cc(OS(=O)(=O)c2ccccc2)cc2ccccc12 | -11.6% (inactive) | 6.99% |  |  |
| Cc1ccc(NC(=O)CN2C(=O)CSC2=O)cc1 | 3.2% (inactive) | -1.37% |  |  |
| COc1ccc(CC(=O)Nc2ccc(C(=O)Nc3ccccc3C(=O)O)cc2)cc1OC | 13.2% (inactive) | 17.1% |  |  |
| CCOc1ccc2ccccc2c1C(=O)Nc1cc(=O)n(C)c(=O)n1C | 1.88% (inactive) | -14% |  |  |
| CC(C)(C)C(=O)COC(=O)c1ccc(O)cc1 | 8.5% (inactive) | 15.5% |  |  |
| C=CCC(NCc1ccco1)c1ccc(OC)cc1 (stereo not given) | -17.7% (inactive) | -21.6% |  |  |
| Oc1ccc(Br)cc1C=Nc1ccc(Cl)cc1 | -3.65% (inactive) | -3.17% |  |  |
| CC(C)=C(NC(=O)c1ccccc1)C(=O)NC(Cc1ccccc1)C(=O)O (stereo not given) |  | -15% |  | 1.16 µM (active) |
| O=C(Nc1cccc(S(=O)(=O)N2CCCC2)c1)c1cccc(S(=O)(=O)N2CCOCC2)c1 |  | -9.73% |  | 1.84 µM (active) |
| CCN(CC)CCNC(=O)CCc1n[nH]c(=O)c2ccccc12 | -5.8% (inactive) | -11.1% |  |  |
| CCOC(=O)COc1ccc(Br)cc1/C=C\c1[nH]c(=O)[nH]c(=O)c1[N+](=O)[O-] |  | -21.8% |  | 20.6 µM (active) |
| CCCOc1ccc(C(=O)O/N=C(\CC)c2ccc(C)cc2)cc1 | 17.6% (inactive) | 8.23% |  |  |
| CC(C)(C)Cc1nnc(NS(=O)(=O)c2ccc(F)cc2)s1 |  | -2.36% |  | 0.0517 µM (active) |
| Cc1cccn2c(CN3CCCC(c4ccccc4)C3)c(C(=O)N3CCOCC3)nc12 (stereo not given) | -8.42% (inactive) | -15.3% |  |  |
| Cc1ccc(OCCn2cc(C(=O)O)c3ccccc32)cc1 | -6.41% (inactive) | 6.58% |  |  |
| COc1cc(C(=O)Nc2ccc(C)cn2)ccc1OCC(=O)N1CCOCC1 |  | 5.26% |  | 20.6 µM (active) |

Source: PubChem BioAssay AID2685 (National Center for Advancing Translational Sciences (NCATS), 2010)
